From PubChem BioAssay (NCATS) come the findings set out here.

The structures appear in SMILES notation. “And” between values parts separate entries of the source, which are not always exact repeats. Equal values may be shown once. Values without a mark were called inactive. Inconclusive results are not listed. The source made the active and inactive calls. Unless noted, the call rests on the fitted dose curve; in most records, active means well fitted inhibition curve with a large enough effect; inconclusive means small, poorly fitted or top-dose-only effect; inactive means flat fitted curve, though single readings scatter.

Assay [1] can be described thus: Drug repurposing screens with cells derived from glioblastoma tumor samples (AID 1345199). Further: nearly all actives have a fitted effect of over 40% in size. Further: potency means the concentration at half of the fitted maximal effect. On activity, negative = cell killing: on the % scale 0 is the no-effect control and ±100 the full control effect. The conditions noted are these: GBM patient neurospheres viability, ATP luminescence, 48 h. In short, it runs like this: (§1)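 Four patient lines of CD133+ GBM neurospheres were screened at several concentrations; hits were retested in those lines plus three slower-growing GBM lines, using 48-hour treatment and ATP-based viability.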

The subject of the next assay is astro (control astrocytes). The assay is described as above. The note with it: viability, ATP luminescence, 48 h; series mostly up to 45.9 µM. In short, it runs like this: as §1
In assay [2] the target is Nuclear receptor subfamily 1 group I member 2 (Rattus norvegicus) (UniProt Q9R1A7). Description: qHTS assay for small molecule activators of the rat pregnane X receptor (rPXR) signaling pathway (AID 651751; call rule not given here; further: 0% is about no effect). The conditions noted are these: rPXR reporter cells, luciferase (One-Glo), 24 h. (In qHTS, concentration-response curves come from the screen itself.)
Chain of Nuclear receptor subfamily 1 group I member 2 (Rattus norvegicus) (Q9R1A7 whole entry, looked up): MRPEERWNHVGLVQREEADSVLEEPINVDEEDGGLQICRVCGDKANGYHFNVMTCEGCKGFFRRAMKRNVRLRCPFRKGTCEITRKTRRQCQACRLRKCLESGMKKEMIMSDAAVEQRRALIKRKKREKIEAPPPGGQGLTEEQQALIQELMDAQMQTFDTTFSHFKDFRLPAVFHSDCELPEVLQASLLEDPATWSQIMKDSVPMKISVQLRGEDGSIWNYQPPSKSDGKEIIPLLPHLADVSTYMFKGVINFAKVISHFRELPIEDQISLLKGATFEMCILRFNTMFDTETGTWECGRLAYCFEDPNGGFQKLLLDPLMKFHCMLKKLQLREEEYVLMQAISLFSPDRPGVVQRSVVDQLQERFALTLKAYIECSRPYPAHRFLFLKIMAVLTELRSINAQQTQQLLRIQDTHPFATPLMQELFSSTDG
The nature of assay [3]: qHTS assay for small molecule activators of the human pregnane X receptor (PXR) signaling pathway (AID 720659; call rule not given here; further: 0% is about no effect). The note with it: DPX-2 HepG2 CYP3A4-luciferase, 24 h; series mostly up to 92.3 µM.
The mark [4] stands for this setting: at 20 µM (top of the series), tumour line C.
Where [5] appears, read: at 21.2 µM (top of the series), tumour line B.
Setting [6] is: at 21.2 µM (top of the series), tumour line D.
[7] abbreviates: at 21.3 µM (top of the series), tumour line A.
[8] abbreviates: at 45.9 µM (top of the series), tumour line B.
Setting [9] is: at 45.9 µM (top of the series), tumour line D.
Where [10] appears, read: at 46 µM (top of the series), tumour line A.
The mark [11] stands for this setting: at 46.1 µM (top of the series), tumour line C.

On to `CC(=O)OCC(=O)[C@H]1CC[C@H]2[C@@H]3CC[C@H]4C[C@H](O)CC[C@]4(C)[C@H]3C(=O)C[C@]12C`, for which the activity, negative = cell killing in assay [1] (setting [4]) was -20.2%; in assay [1] (setting [5]) it was -4.33%; in assay [1] (setting [6]), 0.678%; in assay [1] (setting [7]), -6.64%. For the same molecule, the Potency result in the assay with astro is “inactive”.

On to `C[C@@H](CO)NC(=O)[C@@H]1C=C2c3cccc4[nH]cc(c34)C[C@H]2N(C)C1`, for which the activity, negative = cell killing in assay [1] (setting [8]) was -4.28%; in assay [1] (setting [9]), -4.71%; in assay [1] (setting [10]) it was -21.2%; in assay [1] (setting [11]), 15.8%. Besides, in the assay on astro, the Potency result is “inactive”.

On to `Clc1ccccc1Cl`, for which the activity, negative = cell killing in assay [1] (setting [8]) is -2.22%; in assay [1] (setting [9]), -8.63%; in assay [1] (setting [10]), -3.16%; in assay [1] (setting [11]), -0.0025%. Also, the Potency entry in the assay on astro is “inactive”. Besides, in assay [2], the max response was 6.34%. The molecule was classed as inactive in assay [3].

As for `CCN(CC)C(=O)/C(Cl)=C(\C)OP(=O)(OC)OC`, the activity, negative = cell killing was 1.79% in assay [1] (setting [8]), -19.8% in assay [1] (setting [9]), -32% in assay [1] (setting [10]) and 1.99% in assay [1] (setting [11]). In the assay with astro, the Potency entry was “inactive”.

For `CCCCCl`, the activity, negative = cell killing in assay [1] (setting [8]) was -5.4%; in assay [1] (setting [9]), -17.7%; in assay [1] (setting [10]), -20.4%; in assay [1] (setting [11]), 7.44%. For the same molecule, the Potency result in the assay with astro was “inactive”. The max response in assay [2] is -2.58%. Also, in assay [3], the outcome was inactive.

Turning to `Oc1ccc2c3c1O[C@H]1[C@@H](O)CC[C@@]4(O)[C@@H](C2)N(CC2CCC2)CC[C@]314`, the activity, negative = cell killing in assay [1] (setting [8]) was -15.8%; in assay [1] (setting [9]) it was -17.2%; in assay [1] (setting [10]) it was 7.3%; in assay [1] (setting [11]), -0.783%. Further, the Potency entry with astro is “inactive”.

As for `CC(C)CCON=O`, the activity, negative = cell killing in assay [1] (setting [8]) is 0.0037%; in assay [1] (setting [9]) it was -3.58%; in assay [1] (setting [10]) it was -24.7%; in assay [1] (setting [11]) it was 2.53%. Moreover, in the assay on astro, the Potency result was “inactive”. In addition, the max response in assay [2] was 1.54%. For the same molecule, the molecule was classed as inactive in assay [3].

Regarding `Oc1cc(Cl)c(Cl)cc1Cl`, the activity, negative = cell killing in assay [1] (setting [8]) was -12.6%; in assay [1] (setting [9]), -21.4%; in assay [1] (setting [10]), -39.7%; in assay [1] (setting [11]), -1.02%. Further, in the assay on astro, the Potency result was “inactive”. The max response in assay [2] is 6.93% and 2.63%. Besides, the molecule was classed as inactive in assay [3].

Consider `NCC[C@H](O)C(=O)N[C@@H]1C[C@H](N)[C@@H](O[C@H]2O[C@H](CN)[C@@H](O)[C@H](O)[C@H]2N)[C@H](O[C@@H]2O[C@H](CO)[C@@H](O)[C@H]2O)[C@H]1O`, for which the activity, negative = cell killing was -6.64% in assay [1] (setting [4]), -8.33% in assay [1] (setting [5]), -11.1% in assay [1] (setting [6]) and -21.7% in assay [1] (setting [7]). The Potency entry in the assay with astro is “inactive”.

Regarding `C#CCN1CC(=O)N(COC(=O)C2C(C=C(C)C)C2(C)C)C1=O` (configuration not stated), the activity, negative = cell killing in assay [1] (setting [8]) was -9.8%; in assay [1] (setting [9]), 15.2%; in assay [1] (setting [10]), -23.1%; in assay [1] (setting [11]), -15.9%. For the same molecule, the Potency entry with astro is “inactive”.

As for `O=S(=O)(O)c1cc(O)ccc1O`, the activity, negative = cell killing in assay [1] (setting [4]) was 0.614%; in assay [1] (setting [5]), -13.4%; in assay [1] (setting [6]) it was -2.62%; in assay [1] (setting [7]) it was -30%. Moreover, the Potency result in the assay on astro is “inactive”.

As to `C=C[C@H]1CN2CC[C@H]1C[C@H]2[C@H](OC(=O)OCC)c1ccnc2ccc(OC)cc12`, the activity, negative = cell killing in assay [1] (setting [8]) is -6.26%; in assay [1] (setting [9]) it was -11.2%; in assay [1] (setting [11]), 18.3%. The Potency in assay [1] (tumour line A) was 10 µM (active). In addition, the Potency entry with astro was “inactive”.

As to `CCC1(C)CC(=O)NC(=O)C1`, the activity, negative = cell killing in assay [1] (setting [4]) is -7.73%; in assay [1] (setting [5]) it was -6.36%; in assay [1] (setting [6]), -5.16%; in assay [1] (setting [7]), -9.96%. Moreover, the Potency entry in the assay with astro is “inactive”.

With `S=C(S)N1CCNCC1`, the activity, negative = cell killing is -3.67% in assay [1] (setting [8]), -4.89% in assay [1] (setting [9]), -30% in assay [1] (setting [10]) and -13.9% in assay [1] (setting [11]). In addition, the Potency entry with astro is “inactive”.

Take `ClC=C(Cl)Cl`: the activity, negative = cell killing was -0.797% in assay [1] (setting [8]), -16.6% in assay [1] (setting [9]), -33.6% in assay [1] (setting [10]) and -1.4% in assay [1] (setting [11]). The Potency entry in the assay with astro is “inactive”. For the same molecule, in assay [2], the max response was 1.22% and -1.96%. In addition, the outcome in assay [3] was inactive.

For `C[C@]12CC[C@H]3[C@@H](CCC4=C(O)C(=O)CC[C@@H]43)[C@@H]1CC[C@@H]2OC(=O)CCC1CCCC1`, the activity, negative = cell killing in assay [1] (setting [8]) was -11.4%; in assay [1] (setting [9]), -14.1%; in assay [1] (setting [11]), -19.8%. In addition, the Potency entry in the assay on astro was “inactive”.

As for `CCC(=O)O[C@]1(c2ccccc2)CCN(C)C[C@H]1C`, the activity, negative = cell killing in assay [1] (setting [8]) is -13.3%; in assay [1] (setting [9]), -17.1%; in assay [1] (setting [11]), -18.2%. In the assay with astro, the Potency entry is “inactive”.

Take `CNC1(c2ccccc2Cl)CCCCC1=O` (configuration not stated): the activity, negative = cell killing in assay [1] (setting [8]) was -12.1% and -12.4%; in assay [1] (setting [9]) it was -13.4% and -12.7%; in assay [1] (setting [11]), -5.45%. In the assay with astro, the Potency entry was “inactive”.

In the case of `O=C(NCNC(=O)NC1C(=O)NC(=O)N1CO)NC1C(=O)NC(=O)N1CO` (configuration not stated), the results for the activity, negative = cell killing in assay [1] (setting [8]), in assay [1] (setting [9]) and in assay [1] (setting [11]) were -11.9%, 3.73% and -7.65%, respectively. For the same molecule, in the assay on astro, the Potency result is “inactive”.

Take `CC(=O)OC1CN2CCC1CC2` (configuration not stated): the activity, negative = cell killing in assay [1] (setting [8]) was -1.18%; in assay [1] (setting [9]) it was 12%; in assay [1] (setting [11]) it was -1.09%. Also, in the assay on astro, the Potency result was “inactive”.

Take `O=CC=O`: the activity, negative = cell killing in assay [1] (setting [8]) is 0.224%; in assay [1] (setting [9]), -5.05%; in assay [1] (setting [10]), -22.3%; in assay [1] (setting [11]) it was 29.7%. For the same molecule, the Potency entry in the assay on astro was “inactive”. The max response in assay [2] was -6.34%. Also, the molecule was classed as inactive in assay [3].
